Source: PubChem BioAssay
NS1 inh: influenza NS1 inhibition; Potency, µM (doses to about 46.1 µM), for the others: top-dose activity, positive = more growth; 0.4% of 270,000 active; note: potency is the fitted concentration of half-maximal effect; actives are rising curves; nearly all actives have a fitted effect of over 50% in size
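In this qHTS, NS1 from influenza A is expressed in budding yeast, where it slows growth. Cells are switched from glucose to 2% galactose medium (pH 6.0, -URA), treated with compound, and growth recovery is read at OD600.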
RE007 growth inh: less growth of the S. pombe RE007 Vpr strain. S. pombe RE007 Vpr strain, BacTiter-Glo ATP luminescence, 24 h. 0.21% of 360,000 active. Potency, µM (highest dose often 92.2 µM), for inactives: at the highest dose activity change, negative = less growth, actives largely listed as inhibitors; active = well fitted falling curve with a large enough effect; inconclusive = small, poorly fitted or top-dose-only effect; inactive = no such curve, though single readings can be large or run the other way; note: potency is the fitted concentration of half-maximal effect; % is set by controls: 0 for no effect and ±100 for the full control effect; nearly all actives have a fitted effect of over 50% in size
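Fission yeast strain RE007, carrying one chromosomally integrated HIV-1 vpr copy, was seeded at OD 0.01 in PMG+AL medium with 23 nL pinned compound. After 24 h at 30 °C and 99% humidity, viability was read by BacTiter-Glo luminescence.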
LmPK inhibitor: LmPK (Leishmania mexicana) enzyme inhibition. 0.37% of 290,000 active. Q27686. Potency, µM (doses to about 57.5 µM), for inactives: at the highest dose activity change, negative = inhibition, hits mostly inhibitors. purified LmPK, Kinase-Glo ATP luminescence, 1 h. AID 1721; active = well fitted curve in the direction sought with a large enough effect; inconclusive = small, poorly fitted or top-dose-only effect, or another doubt; inactive = no such curve, though single readings can be large; an effect the other way counts as inactive or inconclusive; note: potency is the fitted concentration of half-maximal effect; % is set by controls: 0 for no effect and ±100 for the full control effect
Target sequence (Q27686 whole entry, looked up): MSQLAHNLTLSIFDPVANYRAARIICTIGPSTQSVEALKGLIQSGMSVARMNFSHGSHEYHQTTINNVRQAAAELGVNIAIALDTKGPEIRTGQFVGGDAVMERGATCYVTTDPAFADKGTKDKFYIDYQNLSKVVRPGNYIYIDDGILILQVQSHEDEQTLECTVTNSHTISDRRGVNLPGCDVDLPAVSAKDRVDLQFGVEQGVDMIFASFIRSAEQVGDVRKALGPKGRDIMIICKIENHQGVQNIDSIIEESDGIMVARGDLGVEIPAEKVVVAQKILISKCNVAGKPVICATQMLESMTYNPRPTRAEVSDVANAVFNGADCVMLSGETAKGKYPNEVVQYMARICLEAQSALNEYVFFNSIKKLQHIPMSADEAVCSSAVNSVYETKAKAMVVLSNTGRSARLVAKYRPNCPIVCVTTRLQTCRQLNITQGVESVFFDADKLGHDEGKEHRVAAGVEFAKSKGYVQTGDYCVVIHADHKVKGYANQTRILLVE
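ATP generated from ADP (0.1 mM) and PEP (0.5 mM) by 0.1 nM LmPK over 1 h at room temperature (pH 7.2 imidazole buffer) was detected by coupled luciferase luminescence. Values were normalized to uninhibited and no-enzyme wells.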
Tb PYK inh: blocks Trypanosoma brucei pyruvate kinase; TbPYK enzyme, Kinase-Glo Plus ATP luminescence, 45 min; Potency, µM (titrated, usually from 76.8 µM), for the others: top-dose activity, negative = inhibition, usual class: inhibitors; Q57TT1; 0.12% of 410,000 active; active = well fitted curve in the direction sought with a large enough effect; inconclusive = small, poorly fitted or top-dose-only effect, or another doubt; inactive = no such curve, though single readings can be large; an effect the other way counts as inactive or inconclusive; note: potency is the fitted concentration of half-maximal effect; % is set by controls: 0 for no effect and ±100 for the full control effect; nearly all actives have a fitted effect of over 50% in size
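Glycolytic pyruvate kinase of T. brucei was incubated with substrate, test compound and 130 uM ADP for 45 minutes at room temperature. Luminescent Kinase-Glo Plus signal was measured after 10 minutes.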
Sm TGR block: S. mansoni TGR enzyme inhibition; Q962Y6; purified TGR, DTNB reduction, TNB absorbance 405 nm; Potency, µM (doses to about 114 µM), inactives show at the top dose activity change, negative = inhibition, hits mostly inhibitors; 3% of 360,000 active; active = well fitted curve in the direction sought with a large enough effect; inconclusive = small, poorly fitted or top-dose-only effect, or another doubt; inactive = no such curve, though single readings can be large; an effect the other way counts as inactive or inconclusive; note: potency is the fitted concentration of half-maximal effect; % is set by controls: 0 for no effect and ±100 for the full control effect; nearly all actives have a fitted effect of over 60% in size
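TGR 20 nM + NADPH 100 uM (dispensed conc.), cpd preinc 15 min RT; start with NADPH (500 uM addition) then DTNB (15 mM addition). Kinetic TNB absorbance, 405 nm filter. Four-parameter Hill fit across titration.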
SARS PLpro yeast: SARS-CoV PLP inhibition in yeast. S. cerevisiae expressing SARS-CoV PLpro, growth rescue. Potency, µM (doses to about 32.9 µM), without a hit: at the highest dose activity, positive = growth rescue, actives largely listed as activators. 0.19% of 330,000 active. AID 485353; note: potency is the fitted concentration of half-maximal effect; 0% is about no effect; nearly all actives have a fitted effect of over 55% in size
Flu NS1 inh: validation of influenza NS1 protein function inhibitors | activity change, negative = inhibition, % at 32.9 µM | influenza NS1 function cell assay, 15-point titration | shares compounds with NS1 inh | AID 492980 | 1,400 tested, under 10 active; note: 0% is about no effect
Flu PR8 replic: influenza NS1 inhibitors: inhibition of influenza A/PR/8/34 replication. shares compounds with NS1 inh. MDCK infected influenza A/PR/8/34, virus titer TCID50; active compounds read low. virus titer (log TCID50), log10 TCID50 at 5 µM. 30% of 95 active; call rule not given here
Active calls of the source: *; ? = inconclusive; / = not tested or not shown; [ ] = remark or other dose. Sampled rows, rich in hits. Any-hit rate of the full collection: about 3.3%. Unless noted, calls come from the whole dose curve.

SMILES	NS1 inh	RE007 growth inh	LmPK inhibitor	Tb PYK inh	Sm TGR block	SARS PLpro yeast	Flu NS1 inh	others
O=C(NC(=S)NCCC1=CCCCC1)c1ccccc1Br	16%	-14%	4%	-11%	2%	-2%	/
Nc1nnnn1-c1ccccc1	/	/	/	0%	/	/	/
CCOc1ccc(C(=O)CCC(=O)N(CC)CC(=O)NCc2cccs2)cc1	/	-9%	/	2%	-15%	8%	/
CCc1ccc2oc(-c3cc(N)cc(C)c3O)nc2c1	14µM*	-13%	-9%	-9%	-26%	-1%	19
O=C(/C=C/c1cccnc1)c1cccc(O)c1	?	5%	-6%	-8%	28µM*	-1%	?
CCN(CC)C(=O)CSc1nc(O)cc(=O)n1-c1ccccc1OC	8.9µM*	38%	3%	-9%	0%	3%	37
O=C(NNc1nc(-c2ccc(Cl)cc2)cs1)c1ccco1	3.2µM*	217%	1%	-9%	-7%	-30%	-6
CCCN1C(=O)/C(=C/c2cc(C)n(C)c2C)SC1=Nc1ccc(OC)cc1	18%	-14%	1%	2%	-24%	-5%	/
CCn1c(N2CCN(CC(=O)c3c(C)n(C)c4ccc(OC)cc34)CC2)nc2c1c(=O)[nH]c(=O)n2C	11µM*	-6%	4%	1%	?	-1%	-37
Cc1nc2nc(CSc3nnc(C)s3)cc(=O)n2[nH]1	7.9µM*	-9%	2%	-2%	-2%	1%	3
Cc1ccc(S(=O)(=O)N2CCN(C(=O)CC(C)n3cncn3)CC2)cc1C (configuration not stated)	?	-11%	-5%	1%	5%	4%	-9
CC1CC(C)CN(S(=O)(=O)N2CCC(C(=O)NCCc3ccccc3)CC2)C1 (configuration not stated)	?	-3%	-2%	4%	7%	1%	-6
Cc1ccc(C)c(N2CCN(C(=O)CCNC(=O)Cn3ccc4ccccc4c3=O)CC2)c1	?	-1%	0%	1%	16%	30%	3
CCOc1cccc2sc(N(Cc3cccnc3)C(=O)C3CCCCC3)nc12	/	/	/	5%[15.4 µM]	10%	/	/
Cc1cc(-c2ccc(C)c(S(=O)(=O)Nc3ccccc3C(F)(F)F)c2)on1	/	/	/	6%	-7%	/	/
CC1CCc2c(sc(NC(=S)NC(=O)c3ccccc3)c2C#N)C1 (configuration not stated)	7.9µM*	-8%	10%	-13%	?	2%	6
O=C(Cc1c[nH]c2ccccc12)Nc1nc2ccccc2[nH]1	11µM*	1%	2%	-1%	-10%	0%	-1
CCOc1ccccc1NC(=O)Cc1csc(COc2cccc(C)c2)n1	/	/	/	-2%	-14%	/	/
Cc1ccccc1-c1noc(-c2ccc(NCc3ccco3)c([N+](=O)[O-])c2)n1	/	/	/	-3%	-2%	/	/
COc1cc(Cl)ccc1OCc1cc(C(=O)N2CCCCC2c2cccnc2)no1 (configuration not stated)	3.2µM*	-8%	7%	-6%	-15%	-48%	?
CC1(C)CC(=O)C(N=Nc2cccc([N+](=O)[O-])c2)=C(O)C1	-77%	14%	-30%	-3%	?	-5%	/
CC1(C)Cc2c(C#N)c(N3CCN(C(=O)c4ccco4)CC3)nc(-c3ccco3)c2CS1	7.9µM*	-1%	3%	?	2.8µM*	22%	-37
CC(C)(C)C(=O)Nc1ccc(C(=O)Nc2cccc(Oc3ccc(C(=O)O)c(C(=O)O)c3)c2)cc1	11µM*	-1%	-9%	-3%	-9%	-3%	29
CCOC(=O)c1ccc(NC(=O)c2cc(=O)c3cc(CC)ccc3o2)cc1	/	/	/	2%	3%	/	/
O=S(=O)(c1ccc2ccccc2c1)N1CCN(C(=S)Nc2ccc(F)cc2)CC1	11µM*	14%	-4%	3%	-1%	11%	-15
SMILES	NS1 inh	RE007 growth inh	LmPK inhibitor	Tb PYK inh	Sm TGR block	SARS PLpro yeast	Flu NS1 inh	others
COC(=O)C(NC(=O)c1ccc(F)cc1)(Nc1ncc(S(=O)(=O)c2ccc([N+](=O)[O-])cc2)s1)C(F)(F)F (configuration not stated)	7.9µM*	1%	3%	0%	2%	-1%	14
COc1ccc(N2CCN(C(=O)c3ccc(NS(=O)(=O)c4ccccc4)cc3)CC2)cc1	13µM*	3%	0%	1%	-9%	-11%	-18
Cc1ccc(CN2C(=O)N/C(=C\c3ccc(-c4ccc(C(=O)O)cc4C)o3)C2=O)cc1	0%	6%	2%	-1%	-4%	0%	/
CC(=O)OC1C2CCCC1C(N1CCCC1)CC2 (configuration not stated)	?	-8%	4%	-6%	10%	11%	0
O=C(/C=C/c1ccco1)NC(=S)Nc1cc(-c2nc3ccccc3s2)ccc1Cl	10µM*	2%	1%	6%	?	-1%	3
Cc1cccc(NS(=O)(=O)c2cccc(C(=O)Nc3cccc(C(=O)O)c3)c2)c1	2.2µM*	7%	5%	3%	7%	-1%	31
CCCCOc1ccccc1NC(=O)c1ccc(=O)[nH]c1	?	-1%	1%	-1%	10%	-3%	1
CC(=O)c1ccc2c(c1)C1C=CCC1C(c1ccncc1)N2 (configuration not stated)	17%	2%	-4%	-14%	?	-2%	/
O=C(CCSCc1ccccc1F)N1CCN(c2ccc(F)cc2)CC1	/	/	/	-5%	13%	/	/
NNC(=O)COc1ccc(-c2n[nH]c(C(F)(F)F)c2-c2ccc(Br)cc2)c(O)c1	11µM*	/	1%	-4%	-15%	-1%	2
O=C(OCc1nnc(-c2ccc(Cl)cc2)o1)c1ccc(O)cc1	/	-4%	4%	0%	-6%	-1%	/
O=C1CC(c2ccccc2)Cc2[nH]c(=O)c(C(=O)Nc3cccc(F)c3)cc21 (configuration not stated)	/	/	/	2%	0%	/	/
Cc1ccc(SCc2[nH]nc3c2C(c2ccco2)C(C#N)=C(N)O3)cc1 (configuration not stated)	-37%	15%	-11%	1%	?	-21%	/
